LGR2 antag: inhibitors of bursicon-induced LGR2 CRE-luciferase signal, primary screen, cell-based, HEK293, CRE-luciferase reporter, bursicon stimulation; Drosophila bursicon receptor LGR2 (rickets); bursicon-stimulated, 4 h; inhibition, % at 9.99 µM; 380,000 tested, 0.35% active; AID 720647, 2013;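 active = drop in luminescence signal, shown as inhibition above about 50% in the replicate tests, limit read from the data, passing the limit was not always enough; inconclusive = probably only some replicates passing the limit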;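 note: agonist challenge used bursicon conditioned medium at about half maximal strength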
PAX8 reporter: inhibitors of PAX8-driven TPO luciferase reporter, primary screen, RMG-I cells, single concentration; SteadyGlo, 24 h; inhibition, % at 12.6 µM; 360,000 tested, 1.2% active;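 active = mean replicate inhibition at least 60% with every replicate also reaching 60%; inconclusive = only one of the two criteria is met; inactive = mean below 60% and not all replicates reaching 60%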;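 note: luciferase light reporting Pax8 driven TPO promoter activity; plate controls were median of neutral control wells for no effect and mitoxantrone controls for full effect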
CF NFkB block: inhibitors of PAF-induced NF-kB signaling, primary screen, cell-based, GFP fluorescence, uHTS; KKLEB NF-kB-GFP reporter, GFP fluorescence overnight; inhibition, % at 5 µM; 360,000 tested, 0.86% active; AID 588850, 2011;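 active = at least 50% inhibition at 5 µM, scaled per plate between neutral and stimulator controls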;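 note: PAF is a Pseudomonas aeruginosa culture filtrate used as stimulus; plate controls were PAF-stimulated DMSO wells for no effect and unstimulated DMSO wells for full effect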
KKLEB tox: cytotoxicity in KKLEB CF airway cells, primary screen, cytotoxicity control for CF NF-kB inhibitor project, cell-based, uHTS, fluorescence assay plates; KKLEB CF airway cells viability, ATPlite luminescence, overnight; hits give low values; cells stimulated with P. aeruginosa culture filtrate; activity change (cytotoxicity), % at 5 µM; 360,000 tested, 0.36% active; AID 602141, 2011;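 active = corrected activity change at or below -50% at 5 µM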
EWS-Fli inh: EWS/Fli-driven NR0B1 reporter inhibitors, primary screen, A673 cells, NR0B1 luciferase, luminescence, MLPCN library; inhibition, % at 12.6 µM; 350,000 tested, 0.67% active; AID 651661, 2012; viability-normalised;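 active = mean inhibition of at least 50% after viability correction, with every replicate also passing that limit; inconclusive = mean reaches 50% but only one of two replicates passes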;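 note: firefly luciferase signal divided by Alamar Blue viability fluorescence both relative to DMSO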
Shn3 inh set2: reduction of Shn3 3'UTR firefly luciferase signal, primary screen, Schnurri-3 inhibitor project, cell-based, Clone20 osteoblasts, set 2. inhibition, % at 12.5 µM. Clone20 osteoblast Shn3 3'UTR firefly luciferase, 24 h. AID 588674, 2011. 360,000 tested, 0.52% active;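 active = mean inhibition of at least 75% with every replicate also reaching 75%; inconclusive = mean inhibition at least 75% but some replicate below; inactive = mean inhibition below 75%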;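 note: 0% = median of neutral control wells and 100% = pilot-screen positive control compound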
Numbers without * were called inactive; ? = inconclusive; / = no result shown; ! = not active in a repeat. An excerpt weighted towards active compounds, which were near 2% of everything screened.

SMILES	LGR2 antag	PAX8 reporter	CF NFkB block	KKLEB tox	EWS-Fli inh	Shn3 inh set2
C[C@@H]1CCCCO[C@H](CN(C)C(=O)Nc2ccccc2)[C@@H](C)CN([C@@H](C)CO)C(=O)c2cc(NS(=O)(=O)c3ccc(Cl)cc3)ccc2O1	-6	66*	/	/	17	/
COc1ccc2nc(C)cc(Nc3ccc(N4CCN(C)CC4)cc3)c2c1	-12	59	-58	-8	80*	-17
COc1ccc(CNC(=O)/C=C/c2ccccc2[N+](=O)[O-])cc1	0	3	-12	-15	-9	-9
CC1OC(CC(=O)O)CC2=C1C(=O)c1c(O)cccc1C2=O (stereo unspecified)	99*	130*	101*	-105*	32	99*
O=C(CSc1nnc(-c2ccc(Br)cc2)o1)Nc1cccc(C(=O)O)c1	17	83*	-4	18	/	28
Cc1ccccc1N(Cc1cc(=O)[nH]c2ccccc12)C(=O)CCl	37	83*	34	-11	23	12
COc1cccc(/C=C2\SC(=S)N(CCC(=O)NCCc3ccc(O)cc3)C2=O)c1	4	100*	13	-9	/	-5
O=C(C[C@H]1C[C@H]2c3cc(NS(=O)(=O)c4ccc(F)cc4)ccc3O[C@H]2[C@@H](CO)O1)NCC(F)(F)F	0	0	/	/	2	/
C[C@H](CO)N1C[C@H](C)[C@@H](CN(C)Cc2ccc(Cl)c(Cl)c2)Oc2c(NC(=O)Nc3cccc4ccccc34)cccc2C1=O	30	16	/	/	-3	/
CCC(=O)Nc1ccc2c(c1)C(=O)N(C)C[C@H](OC)[C@@H](C)CN(Cc1cncnc1)[C@H](C)CO2	1	/	/	/	6	/
CCc1ccc(/C=C2/SC(=S)N(CCC(=O)NCCCN3CCOCC3)C2=O)cc1	-10	-8	-12	0	/	-21
O=c1c2ccccc2nc(/C=C/c2ccc([N+](=O)[O-])o2)n1CCCO	4	/	-2	-8	/	96*
Cc1ccc(NC(=O)CSc2ncnc3ccccc23)cc1S(=O)(=O)N1CCCCC1	28	/	41	1	/	11
CC(=NNC(=O)c1ccncc1)c1ccccc1O	-8	-1	-11	-3	4	83
COc1ccc(NC(=O)N(C)C[C@H]2OCCCC[C@H](C)Oc3ccc(NC(=O)Cc4ccccc4)cc3C(=O)N([C@H](C)CO)C[C@H]2C)cc1	-4	/	/	/	4	/
OCc1cccc(-c2cnc3c(Nc4cccc(OC(F)(F)C(F)F)c4)nccn23)c1	66*	-52	7	-13	-41	14
O=C(O)c1cccc(-c2noc(-c3cccc(Cl)c3)n2)c1	84*	-28	-5	-3	45	78
C[C@@H]1CCCCO[C@@H](CN(C)Cc2ccc3c(c2)OCO3)[C@H](C)CN([C@@H](C)CO)C(=O)c2cc(NC(=O)Nc3ccc(C(F)(F)F)cc3)ccc2O1	10	88*	/	/	-1	/
Cc1ccccc1NC(=O)C(Cl)=C(Cl)Cl	6	94*	-17	12	17	5
C#Cc1ccc([C@@H]2C=C(C(=O)N3CCN(Cc4ccccc4)CC3)O[C@H](OCCCCO)C2)cc1	/	/	22	-3	/	93*
CNC(=O)C[C@@H]1CC[C@H]2[C@H](COc3ccc(NC(=O)c4ccc5c(c4)OCO5)cc3C(=O)N2C)O1	-6	-5	/	/	-10	/
COc1cc(OC)c(C(=O)O/N=C(\N)c2ccccn2)cc1OC	-19	-38	-27	7	-9	-18
COc1ccc(CCNc2ncnc3[nH]ncc23)cc1OC	/	/	19	-5	/	67
CO[C@H]1CN(C)C(=O)c2cc(NS(=O)(=O)c3c(C)noc3C)ccc2OC[C@@H](C)NC[C@@H]1C	-6	/	/	/	-6	/
Cc1ccc(Nc2cc(C)nn2-c2nc(C)cc(=O)[nH]2)cc1	/	/	52*	32	/	31
SMILES	LGR2 antag	PAX8 reporter	CF NFkB block	KKLEB tox	EWS-Fli inh	Shn3 inh set2
COc1ccccc1C#Cc1ccc2c(c1)O[C@@H](CN(C)Cc1cncnc1)[C@H](C)CN([C@H](C)CO)S2(=O)=O	18	86*	/	/	18	/
COc1cc(C=CC(=O)c2ccccc2)cc(OC)c1OC	24	22	34	-7	-4	-4
CCO/N=C(\N)c1[nH]ncc1Br	-13	-6	10	-6	-3	12
CCN1CCN(CCNC(=O)c2ccc(/C=C3/Sc4ccccc4N(Cc4ccccc4C)C3=O)cc2)CC1	48	42	43	-77*	14	-8
C[C@@H]1CN([C@@H](C)CO)C(=O)Cc2cc(NC(=O)NC3CCCCC3)ccc2O[C@H]1CN(C)Cc1ccc(-c2ccccc2)cc1	22	79*	/	/	17	/
COc1ccc(C(=O)OCC(=O)Nc2ncc([N+](=O)[O-])s2)cc1OC	-25	-10	12	4	-16	86*
C[C@H]1CN([C@@H](C)CO)C(=O)c2cccc(NC(=O)Nc3ccc4c(c3)OCO4)c2O[C@@H]1CN(C)C(=O)Nc1ccccc1	29	-8	/	/	0	/
Cc1cc(C)c(CN2CCN(C(=O)Cn3ccc(N)nc3=O)CC2)c(C)c1	-2	-23	-3	0	-3	-6
COc1ccc(C2CC(c3ccc(Br)cc3)=NN2C(=S)Nc2ccccc2)cc1 (stereo unspecified)	-49	123*	2	4	-58	2
COc1ccc(Cn2c(-c3ccc(C)cc3)c[n+]3ccccc23)cc1	13	88*	22	-8	5	76
COc1ccccc1NC(=O)N[C@H]1C=C[C@H](CC(=O)N[C@H](C)c2ccccc2)O[C@H]1CO	1	-5	/	/	-3	/
Cc1ccc(CN(C)C[C@@H]2OCc3cn(nn3)CCCC(=O)N([C@@H](C)CO)C[C@@H]2C)cc1	-6	/	/	/	-3	/
COc1ccc(/C=N/Nc2cc(C)nc3ccc(OC)cc23)c(OC)c1	103*	87*	-105	-11	66*	96*
C[C@H]1CCCCO[C@H](CN(C)Cc2ccc(C(=O)O)cc2)[C@@H](C)CN([C@@H](C)CO)C(=O)c2cc(NC(=O)c3ccccc3)ccc2O1	-5	15	/	/	-5	/
CCN1CCN(Cc2ccc(NC(=O)c3cc(NC(=O)c4cncc(-c5ccc(C#N)cc5)c4)cc(OC)c3)cc2C(F)(F)F)CC1	10	108*	57*!	-73*!	48	98*

Screens from PubChem.
